# Screening results deposited in PubChem by Sanford-Burnham Center for Chemical Genomics.
# Rows were chosen to be rich in hits. Some 28% of all compounds tested hit in one or more screens of this group.
# Pyk2 oligo antag: blocks oligomerization of human Pyk2 in cells; Q14289; Q293 cells, Pyk2 FERM NanoBiT luminescence; active compounds read low; z-score (the deposit names both 25 µM and 10 µM); hit rate 0.83% among 99,000;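 active means Z-score of -3 or lower, scaled per plate to the spread of control and sample wells; inactive means z-score above -3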;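 further: negative z-score means lost luminescence so less FERM oligomerization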
# CYP2C19 act: increases human CYP2C19 enzyme activity | recombinant CYP2C19, luciferin-H EGE luminescence; active compounds read high; 0 = fully inhibited enzyme, 1 = untreated enzyme | 96,000 tested, under 10 active | activation factor at 5 µM | AID 1025;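 active means activation factor of at least 2 at 5 µM in the primary screen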
# Target sequence (P33261 whole entry, looked up): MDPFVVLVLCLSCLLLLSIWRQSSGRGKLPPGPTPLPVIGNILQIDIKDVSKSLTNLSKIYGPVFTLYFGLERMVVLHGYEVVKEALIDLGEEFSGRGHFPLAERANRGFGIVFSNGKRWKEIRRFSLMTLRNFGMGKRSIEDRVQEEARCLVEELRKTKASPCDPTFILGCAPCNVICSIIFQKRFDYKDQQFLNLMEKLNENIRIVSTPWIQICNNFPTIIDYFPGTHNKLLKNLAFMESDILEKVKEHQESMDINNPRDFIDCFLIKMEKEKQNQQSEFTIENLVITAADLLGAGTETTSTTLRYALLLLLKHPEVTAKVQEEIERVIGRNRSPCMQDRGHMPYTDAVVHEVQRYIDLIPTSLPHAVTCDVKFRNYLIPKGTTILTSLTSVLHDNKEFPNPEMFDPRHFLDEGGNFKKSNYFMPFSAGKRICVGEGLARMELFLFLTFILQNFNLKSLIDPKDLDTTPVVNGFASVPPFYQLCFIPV
# CYP2C9 inh: inhibitors of human CYP2C9 | P11712 | hit rate 20% among 96,000 | inhibition, % at 5 µM | AID 777 | CYP2C9 Supersomes, luciferin-H conversion, luminescence;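 active means blocking of liver enzyme CYP2C9 beyond about 50% at 5 µM, limit read from the data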
# CYP2C9 activ: activators of human CYP2C9; activation factor at 5 µM; hit rate 1.4% among 96,000; recombinant CYP2C9, luciferin-H conversion, luminescence; active compounds read high; factor 1 = untreated enzyme, 0 = blocked;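 active means activation factor of 2 or more for CYP2C9 at a 5 µM dose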
# CYP2C19 inh: inhibitors of human CYP2C19. P33261. CYP2C19 Supersomes, luciferin-H EGE luminescence, 30 min. inhibition, % at 5 µM. hit rate 21% among 96,000. AID 778;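 active means CYP2C19 inhibition above a set limit at 5 µM in the primary screen, cut at about 50% in these data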
# Hits are given with their value; . = inactive; / = no result given.
SMILES,Pyk2 oligo antag,CYP2C19 act,CYP2C9 inh,CYP2C9 activ,CYP2C19 inh
NNC(=O)c1ccc([N+](=O)[O-])c(CS(=O)(=O)c2ccc(Cl)cc2)c1,.,.,.,.,75
CC(C)=CC/C=C1\CCC(C(=O)O)C(C(=O)O)C1 (stereo unspecified),.,.,.,.,.
CCOC(=O)c1ccc(NC(=O)CNC(=O)c2ccccc2)cc1,.,.,.,.,.
Cc1ccsc1/C=N/N1CCN(C2c3ccccc3-c3ccccc32)CC1,.,.,88.1,.,.
COC(=O)C(NC=O)C(O)(Cc1ccccc1)C(F)(F)F (stereo unspecified),.,.,.,.,56.7
COc1ccc(/C(O)=C2\C(=O)C(=O)N(Cc3ccco3)C2c2cc(OC)ccc2OC)cc1 (stereo unspecified),.,/,/,/,/
C=CCn1c(SCC(=O)O)nnc1-c1ccccc1,.,/,/,/,/
Cc1cc(O)c(C(C)C)cc1NC(=O)c1ccc(Cl)cc1,.,.,.,.,.
C=CCC1c2cccc(C(=O)O)c2C(=O)N1c1ccc(Cl)cc1 (stereo unspecified),.,.,.,.,.
CCOC(=O)C1=C(c2ccccc2)NC(SCC(=O)NC2CCCCC2)=C(C#N)C1c1ccco1 (stereo unspecified),.,.,61,.,.
Clc1ccc(-c2noc(CN3CCCC3)n2)cc1,.,.,.,.,55
COc1ccccc1NC(=O)C1=C(C)NC(=O)NC1c1ccccc1F (stereo unspecified),/,.,.,.,.
O=C(COc1ccc(Cl)cc1)N1CCN(S(=O)(=O)c2ccccc2)CC1,.,.,.,.,55
CC(C)(C)NC(=O)Cn1c(SCC(=O)NC2CCCCC2)nc2ccccc21,.,.,.,.,.
Cn1nc(-c2ccc(Cl)cc2)c2cc(C(=O)N3CCN(c4ccccc4)CC3)sc21,/,.,84.3,.,.
COc1ccc(Cl)cc1-c1nc(-c2ccncc2)no1,.,.,.,.,79
CC1(C)Cc2c(c(-c3ccccc3)nc(N3CCCC3)c2C(N)=O)CO1,.,.,.,.,.
CCN(CC)S(=O)(=O)c1cccc(C(=O)OCC(=O)C23CC4CC(CC(C4)C2)C3)c1,.,.,74.2,.,.
Cc1[nH]nc2c1C(c1ccccc1F)NC2=O (stereo unspecified),/,.,.,.,.
O=C(Cn1nnc2c(sc3nc4c(c(-c5ccccc5)c32)CCC4)c1=O)c1ccccc1,.,.,.,.,.
CC(C)(C)OC(=O)N1CCOCCOCCN(C(=O)OC(C)(C)C)CCOCC1,.,.,.,.,.
CCOc1ccc2nc(NC(=O)CSc3ccc(Cl)cc3)sc2c1,.,.,63,.,.
c1ccc(-c2nnc(SCc3nc4ccccc4[nH]3)n2Cc2ccco2)cc1,.,.,59,.,.
O=S(=O)(c1ccccc1)c1nc(-c2ccccc2Cl)oc1NCCN1CCOCC1,.,.,77.0,.,.
CCOC(=O)CSc1nnc(CNC(=O)c2ccco2)n1C,.,.,.,.,.
SMILES,Pyk2 oligo antag,CYP2C19 act,CYP2C9 inh,CYP2C9 activ,CYP2C19 inh
CCCCOc1ccc(C(=O)N2CCCCCC2)cc1,.,.,.,.,.
CCCCNC(=O)c1onc(CSc2ccccc2F)c1C(=O)O,/,.,57.2,.,.
Cc1sc2ncn(CC(=O)NCCCC(=O)N3CCN(c4ncccn4)CC3)c(=O)c2c1C,.,.,.,.,.
COC(=O)c1cn(NC(=O)C2CCCO2)c(=O)c2ccccc12 (stereo unspecified),.,/,/,/,/
Cc1ccc(C)c(C(=O)CSc2nnnn2C(C)C)c1,.,.,.,.,66
O=C1COc2ccc(C(=O)CSc3nnc(Cc4cccs4)n3-c3ccc(Cl)cc3)cc2N1,.,.,.,.,.
CC(C)OC(=O)CSc1nnc(-c2ccccn2)n1-c1ccccc1,.,.,.,.,.
Clc1ccc(-c2nnn(Cc3nc4ccccc4s3)n2)cc1,.,.,.,.,.
COc1ccccc1CCNC(=O)c1ccoc1C,.,.,.,.,83
O=C(c1ccccc1NS(=O)(=O)c1ccc2c(c1)OCCO2)N1CCOCC1,.,/,/,/,/
O=C(Cn1c(-c2cncs2)nc2ccccc21)NCc1ccccc1,.,.,.,.,80.2
COC(=O)c1cc2oc3ccccc3c2n1Cc1ccccn1,.,.,51,.,73
CSc1nc(NC(C)=O)nc(C)c1Br,.,/,/,/,/
COC(=O)[C@H](CCSC)NC(=O)NCc1ccccn1,.,.,.,.,.
O=C(NCc1ccco1)c1cccc(Nc2nc3ccc(Br)cc3[nH]2)c1,/,.,91,.,.
COc1ccc(OC)c(S(=O)(=O)N(C)CC(=O)N2CCN(c3ccc(F)cc3)CC2)c1,.,.,.,.,.
O=C1NC(c2ccc3c(c2)OCO3)Nc2ccccc21 (stereo unspecified),.,.,.,.,62
CN(Cc1cccs1)C(=O)COc1cccc(-n2cnnn2)c1,.,.,.,.,.
CCOC(=O)C1CCCN(C(=O)c2cc3c(C)nc4ccccc4c3o2)C1 (stereo unspecified),.,.,.,.,.
COc1ccc(CCNC(=O)c2cc(-c3cc(C)ccc3O)n[nH]2)cc1OC,.,.,79.7,.,.
CSCCC(NC(=O)c1ccccc1)c1nc(-c2ccccc2)no1 (stereo unspecified),/,.,.,.,.
O=C(Cn1c(=O)oc2cc(S(=O)(=O)N3CCc4ccccc43)ccc21)NC1CCCC1,/,.,64.0,.,.
CCOC(=O)c1oc2cc(O)c(CC)cc2c(=O)c1-c1ccc2c(c1)OCCO2,/,.,99,.,.
Cc1cc(Cl)ccc1OC(C)c1nnc(N)s1 (stereo unspecified),.,.,.,.,61
Cc1ccc2c(c1)C(C)(C)[C@]1(C)NC(=O)CCN21,.,.,.,.,.
SMILES,Pyk2 oligo antag,CYP2C19 act,CYP2C9 inh,CYP2C9 activ,CYP2C19 inh
O=C(COC(=O)c1ccco1)NCc1cccs1,.,.,.,.,.
COCCn1c(C)cc(C(=O)COC(=O)c2c(C)nn(Cc3ccccc3)c2C)c1C,.,.,.,.,61.0
O=C(OCc1nnc(-c2ccccc2)o1)C1=COCCO1,.,.,.,.,50.7
Cc1cc2nnn(-c3nnc(-c4ccccc4)c4ccccc34)c2cc1C,.,.,.,.,.
COC(=O)c1cccnc1NC(=S)NNC(=O)c1ccncc1,.,.,.,.,84
Cc1ccc(/C=C/C(=O)O)cc1S(=O)(=O)NCCCC(=O)O,.,.,.,.,.
CCOCCCNC(=O)C1c2ccccc2C(=O)N2CCc3ccccc3C12 (stereo unspecified),.,.,.,.,.
COc1cc(CC(=O)NCCc2ccc(S(N)(=O)=O)cc2)cc(OC)c1OC,.,.,.,.,.
O=C(CSc1ncnc2c(-c3ccc(Cl)cc3)nsc12)c1ccccc1,.,.,.,.,.
CCOc1ccccc1NC(=O)C1CCCN(S(=O)(=O)c2cccc3nsnc23)C1 (stereo unspecified),.,.,53.2,.,51.7
Cn1c(SCC(=O)NCc2ccco2)nc2ccccc2c1=O,.,.,.,.,.
CC1CCCCN1c1ncnc2ccccc12 (stereo unspecified),.,.,.,.,.
COc1ccccc1CC(=O)N1CCN(c2ccccn2)CC1,.,.,.,.,57.8
Cc1cccc(N2CCN(C(=O)Cc3cn(C)c4ccccc34)CC2)c1C,.,.,.,.,.
CCOC(=O)c1c(C)c(C(=O)N(C)C2CCCCC2)c(C)n1C,.,.,.,.,53.6
